The source of these data is PubChem BioAssay AID504652 (National Center for Advancing Translational Sciences (NCATS), 2011).

SMILES strings stand for the structures. Screen size: about 360,000 compounds; about 11,000 (3.1%) were called active. Cut-off read from the data, not from the text of the source: active = activity change below about -30%; inactive = the rest. For the sample, actives were picked, then their nearest neighbours and some compounds at random.
% is set by controls: 0 for no effect and ±100 for the full control effect.

Chain of D(1A) dopamine receptor (Homo sapiens) (P21728 whole entry, looked up): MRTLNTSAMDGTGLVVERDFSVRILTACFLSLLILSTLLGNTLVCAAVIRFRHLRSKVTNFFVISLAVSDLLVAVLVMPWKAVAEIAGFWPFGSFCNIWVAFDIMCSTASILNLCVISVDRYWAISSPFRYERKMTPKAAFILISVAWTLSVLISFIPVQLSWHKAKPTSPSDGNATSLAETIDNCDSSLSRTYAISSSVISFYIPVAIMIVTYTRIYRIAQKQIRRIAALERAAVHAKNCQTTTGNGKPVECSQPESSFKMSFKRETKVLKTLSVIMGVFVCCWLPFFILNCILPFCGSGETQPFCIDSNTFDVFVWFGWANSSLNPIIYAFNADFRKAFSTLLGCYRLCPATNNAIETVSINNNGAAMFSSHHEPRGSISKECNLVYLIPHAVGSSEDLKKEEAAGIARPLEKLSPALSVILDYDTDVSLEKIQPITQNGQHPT

The assay has as its target D(1A) dopamine receptor (Homo sapiens) (UniProt P21728). As to the kind of experiment: Antagonist of Human D 1 Dopamine Receptor: qHTS. Particulars: HEK293 TREx D1 cells, calcium flux, dopamine EC80; at 10 µM; hits give low values. The procedure, abridged: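 After overnight tetracycline induction at 30 C, force-coupled D1 HEK293 cells took up a no-wash calcium dye at room temperature. Compounds were added and monitored 180 s, and the response to EC80 dopamine was then recorded.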
In general terms: qHTS replaces the single test concentration by a dilution series.
Take `Cc1ccc(NC(=O)CSc2nc3c(c(=O)[nH]2)CN(Cc2ccc4c(c2)OCO4)CC3)cc1C`: the activity change, negative = inhibition is 11.3% (inactive).
Consider `CCCSC(=S)NC1CCS(=O)(=O)C1` (configuration not stated), for which the activity change, negative = inhibition is -7.48% (inactive).
Then `CC(C)S(=O)(=O)c1oc(-c2ccc(F)cc2)nc1S(=O)(=O)c1ccc(F)cc1`, with 6.44% (inactive); and `CN(C)c1ccc(-n2cccc2/C=N/n2cnnc2)cc1`, with 10% (inactive).
The same measure for `COc1ccccc1CNC(=O)C(Cc1ccccc1)NS(=O)(=O)c1ccc2c(c1)oc(=O)n2C` (configuration not stated): 3.15% (inactive); for `COc1ccccc1NC(=O)c1cc(S(=O)(=O)NCCc2ccccc2)ccc1F`: -14.3% (inactive); for `CN1CCN(CC(O)COCc2ccc3c(c2)OCO3)CC1` (configuration not stated): -5.88% (inactive).
Then `CCN(Cc1ccccc1)S(=O)(=O)c1cc2c3c(c1)CCN3C(=O)CC2`, with -34.1% (active); and `NS(=O)(=O)c1ccc2nc(NC(=O)C3=COCCO3)sc2c1`, with 1.85% (inactive).
Consider `O=C1CSC2(C(=O)N(Cc3ccccc3)c3ccccc32)N1c1cccc(F)c1` (configuration not stated), for which the activity change, negative = inhibition is -4.64% (inactive).
As to `O=C(O)C1CCCN1S(=O)(=O)c1ccc2c(c1)CCC2` (configuration not stated), the activity change, negative = inhibition is -38.4% (active).
For the compound `COCc1ccc(C(=O)N2CCc3c([nH]c4ccccc34)C2c2ccccn2)s1` (configuration not stated), the activity change, negative = inhibition is -33.8% (active).
The same measure for `Cc1cccc(NC(c2cccc(F)c2)c2ccc3ccc(C)nc3c2O)n1` (configuration not stated): -16.7% (inactive); for `C#CCOCCOCCOCCNc1nc(N2CCN(C(=O)[C@H](Cc3ccc(O)cc3)n3cc(C(N)CC(C)C)nn3)CC2)nc(N2CCN(C(=O)[C@H](CCC(=O)O)n3cc(C(N)[C@H](C)CC)nn3)CC2)n1` (some centres not stated): -5.53% (inactive); for `CCCCOC(=O)CSc1ncnc2sc3c(c12)CCC(C)C3` (configuration not stated): -2.54% (inactive).
For `Cc1ccc(NC(=O)c2cccc(S(=O)(=O)N3CCCc4ccccc43)c2)nc1`, the activity change, negative = inhibition is 3.95% (inactive).
The same measure for `COCCNC(=O)c1cc(-c2cccc(Cl)c2)on1`: -5.13% (inactive).
The same measure for `CN(C)CCN(C(=O)C1=COCCO1)c1nc2ccc(Cl)cc2s1`: -46.4% (active).
The same measure for `COc1ccc(OCC(=O)OCCN(C)C)cc1`: -9.23% (inactive).
Take `O=c1[nH]c2cc(Br)ccc2n2cccc12`: the activity change, negative = inhibition is 17.9% (inactive).
The same measure for `CCCCC12CN3CC(C)(CN(C1)C3c1ccc(O)c(OC)c1)C2=O` (configuration not stated): 3.82% (inactive); for `Brc1cc(/C=N/n2cnnc2)oc1Br`: -2.4% (inactive).
Then `O=C(COC(=O)Cc1c[nH]c2ccccc12)NCCc1ccccc1`, with -2.05% (inactive); and `COC(=O)c1c(C)[nH]c(C(=O)/C=C/c2ccc(Cl)cc2)c1C`, with -47.4% (active).
The same measure for `Cc1ccc(Cl)cc1N(C)C(=O)C1CCCN(c2ncnc3onc(-c4ccc(F)cc4)c23)C1` (configuration not stated): 3.58% (inactive); for `CN1CCC(OC(=O)COc2ccc(Cl)cc2Cl)CC1`: -9.08% (inactive).
As for `CCS(=O)(=O)N1CCC(n2c(C)nc3cccnc32)CC1`, the activity change, negative = inhibition was 12.3% (inactive).
Then `COc1ccc(OC)c(-n2nnc(-c3nc(-c4cc(OC)c(OC)c(OC)c4)no3)c2C)c1`, with -6.72% (inactive); and `CCOC(=O)CSc1nnc(CNc2nc(-c3ccccc3)cs2)n1C`, with -37.1% (active); and `Cc1ccc2c(c1)-c1c(cnn1CC(=O)Nc1ccccc1C#N)CO2`, with 23.7% (inactive).
Take `Cc1ccc2nc(CN3CCN(S(=O)(=O)c4ccc(C)c(C)c4)CC3)oc2c1`: the activity change, negative = inhibition is -3.02% (inactive).
Turning to `CCOC(=O)c1cc2c(=O)n3ccccc3nc2n(CC2CCCO2)c1=NC(=O)c1ccccc1F` (configuration not stated), the activity change, negative = inhibition is 7.85% (inactive).
With `Cc1cc(C(F)(F)F)c(C#N)c(SCC(=O)NC2CC2)n1`, the activity change, negative = inhibition is -10.9% (inactive).
The same measure for `Cc1ccc(S(=O)(=O)N2CCc3cc(C(=O)Nc4ccc(Cl)cc4C)ccc32)cc1`: 3.15% (inactive).
With `CN(c1ccc(C(=O)N2CCc3ccccc3C2)cc1)S(C)(=O)=O`, the activity change, negative = inhibition was 1.19% (inactive).
Then `CC1=C(C(=O)OCc2ccc(C)cc2)C(c2ccccc2Cl)CC(=O)N1` (configuration not stated), with -1.32% (inactive); and `COCCNC(=O)c1snc2ccc(Cl)cc12`, with -34.4% (active).
Take `CCc1nc(-c2cc(S(=O)(=O)N3CCN(c4ccc(OC)cc4)CC3)ccc2OC)no1`: the activity change, negative = inhibition is -58.8% (active).
Regarding `N#Cc1nc(Nc2cccc(Cl)c2)nc(NC2CCCC2)n1`, the activity change, negative = inhibition was -6.69% (inactive).
Then `COCCCNCCOCCOc1ccc(Cl)cc1Br`, with -34.7% (active); and `COC(=O)c1cc(NC(=O)c2cnc(SC)nc2-c2ccccc2)cc(C(=O)OC)c1`, with -16.6% (inactive); and `CC(=O)NC1=NN(C(C)=O)C(C)(c2ccc(C)cc2)S1` (configuration not stated), with 22.7% (inactive).
For `CCn1c(Cc2ccc(OC)cc2)nnc1SCC(=O)Nc1ccc(N2CCOCC2)cc1`, the activity change, negative = inhibition is 0.621% (inactive).
With `COc1ccccc1CNC(=O)COc1ccc(C)nc1[N+](=O)[O-]`, the activity change, negative = inhibition was 4.17% (inactive).
The same measure for `Cc1ccc(Cl)cc1NC(=S)N(CCN(C)C)Cc1cccs1`: -0.901% (inactive).
For the compound `Cc1cc(C)cc(NC(=O)c2cnc3sc(N4CCCC4)nn3c2=O)c1`, the activity change, negative = inhibition is -28.3% (inactive).
As to `COc1ccccc1CN(C)C(=O)C1(c2ccc(Cl)cc2)CC1`, the activity change, negative = inhibition was -0.3% (inactive).
On to `O=C(Nc1cc(Cl)cc(Cl)c1)c1ccc2c(c1)N(Cc1cccc(Cl)c1)C(=O)c1ccccc1S2=O` (configuration not stated), for which the activity change, negative = inhibition is -24% (inactive).
Then `CC1CN(C(=O)CCC(=O)NCCCN2CCC(Cc3ccccc3)CC2)c2cc(Cl)ccc2O1` (configuration not stated), with -43.5% (active); and `COc1ccc(NC(=O)CCCN2C(=O)CCn3nc(-c4cn(C)c5ccccc45)cc32)cc1OC`, with 16% (inactive); and `O=C1C(=O)N(CCCO)C(c2ccccc2)/C1=C(\O)c1ccc(Br)cc1` (configuration not stated), with -7% (inactive).
The same measure for `CCCN1CCc2nc(N3CCN(C)CC3)ncc2C1`: -15.6% (inactive); for `COc1ccc(CCNS(=O)(=O)c2cc(-c3cc(C)no3)ccc2C)cc1OC`: 9.26% (inactive); for `Cc1cc(C)cc(OCC(=O)Nc2ccc(S(=O)(=O)Nc3ccccn3)cc2)c1`: -0.845% (inactive).
The same measure for `Cc1ccc(NC(=O)CNCc2ccccn2)cc1S(=O)(=O)N(C)C`: -15% (inactive); for `COC(=O)c1cc(C(=O)NC(C)C2CC3CCC2C3)cc([N+](=O)[O-])c1` (configuration not stated): -60.3% (active).
For `Cc1ccc(Cl)cc1N1CCN(C(=O)CN2C(=O)COc3ccc(S(=O)(=O)N4CCOCC4)cc32)CC1`, the activity change, negative = inhibition was 3.53% (inactive).
